Experimental data published in ChEMBL document CHEMBL4513216, “Probing the Open Global Health Chemical Diversity Library for Multistage-Active Starting Points for Next-Generation Antimalarials” (ACS Infect Dis, 2020).
Out of some 69,000 compounds screened, about 8,600 (12%) showed an effect of 50% or more. The entries come from a sample that favours strong results as a whole.

Tested on: Plasmodium berghei
Assay: Screen against P. berghei liver stage (PbLuc), transformed with Luciferase, at 10uM
Format: functional, HepG2
Conditions: tested at 10 uM

Structure (SMILES)	INHIBITION [%]
O=C(Cc1ccccn1)N1CCC2(CC1)CC(Oc1ccccn1)CO2 (stereo not given)	14.2
COC(=O)C1C=CCN1C(=O)c1cc(COc2ccccc2)[nH]n1 (stereo not given)	9.41
CS(=O)(=O)Cc1nc(CN2CCCc3sccc3C2)cs1	36.2
CCc1n[nH]c(C2CN(C(=O)c3cnc(C)nc3CC)CCO2)n1 (stereo not given)	-49.5
COCCNCc1cc2c(C)cc(C)cc2n2c(=O)n(C)nc12	48.6
COc1ccc(CN(C)C2CSCCSC2)c2cccnc12	57.4
O=C(N[C@@H]1CN(Cc2ccc(F)c(F)c2)C[C@H]1O)c1cscn1	2.6
N#Cc1cccnc1OC1CCNCC1	5.58
Cc1cc(NC(=O)C(c2cccc(F)c2)N2CCOCC2)ccn1 (stereo not given)	41.1
O=C1N[C@H]2OCCC[C@H]2[C@H](c2ccccc2)N1	52.2
O=C1NC2(CCN(CCc3ccccc3)CC2)CC1c1ccccc1 (stereo not given)	52.6
CC(=O)Nc1nc(C(=O)N2CCCC(n3ccnc3)C2)cs1 (stereo not given)	31.9
CC(C)OCCN1CCC(Nc2ccc(C#N)cc2F)CC1	27.2
CC(=O)N1CCCC2(CCN(c3ccccc3)C2=O)C1 (stereo not given)	2.58
O=C1CC2(CNCCN(C(=O)Nc3ccccc3)C2)CN1 (stereo not given)	16.1
O=C(c1ccnnc1)N1CC[C@H]2C[C@H](c3ccncn3)O[C@@H]2C1	25.2
CCOc1c(F)cccc1C(=O)N(CC)C(C)c1cccnc1 (stereo not given)	43.1
CC(C)CCN1CCN(C(=O)c2c[nH]nn2)CC1	-0.275
CS(=O)(=O)NCc1cn2c(n1)CN(Cc1ccoc1)CC2	-4.02
Clc1ccc2c(c1)C=C(CNC1CCc3ncnn3C1)CO2 (stereo not given)	51.8
Cc1ccc(-c2noc(C3CCN3C(=O)c3ccc(=O)[nH]n3)n2)s1 (stereo not given)	4.505
COCCn1c2c(ccc1=O)CC(NC(=O)c1cscn1)CC2 (stereo not given)	70.2
Cc1ccc(C(NC(=O)C2CC2)c2cccc(S(C)(=O)=O)c2)cc1 (stereo not given)	52.5
O=S(=O)(c1ccc(F)cc1)N1CCCC(c2nccs2)C1 (stereo not given)	13.5
COc1cc(C(=O)Nc2nc(C)no2)cc(OC)c1Br	91.4
Cc1ccc(N2C[C@H]3CCC[C@@]3(COc3cccnc3)C2)nn1	-44.2
COc1ccc(CN2C[C@@H]3CCCO[C@@H]3[C@H](NC(=O)CC3CC3)C2)cc1	-3.52

Structure (SMILES)	INHIBITION [%]
c1cnc(NCc2nnn3c2CN(Cc2ccco2)CCC3)nc1	-11.6
COc1ccc(-c2nc(CCNC(=O)NCC3CCOC3)co2)cc1 (stereo not given)	1.04
O=C(c1ccc(O)cc1)N1C[C@@H]2CCN(c3cccnc3)C[C@@H]2C1	46.2
Cc1csc(CCNC(=O)N2CCC(n3cccc3)CC2)n1	-6.04
CC(C)c1nc(CNC2CCCN(c3cccnn3)C2)no1 (stereo not given)	78.2
CC(=O)N1C[C@H]2CC[C@@H](C1)N(S(=O)(=O)c1cc(F)ccc1C)C2	-18.1
Cn1cnnc1SCC(=O)NC1CC(=O)N(CCc2ccccc2)C1 (stereo not given)	-6.18
Cn1cc(N2C[C@@H]3CN(CC4CCOCC4)C[C@@H]3C2=O)cn1	68.4
COCCN1CCC(c2nc3ccc(NC(C)C)cn3n2)CC1	19.5
COc1ccc(-c2cc(C3CCNCC3)ccn2)cc1	23.9
COC(=O)CN1CC2(CCNCC2)COc2ccccc2S1(=O)=O	27.6
c1ccc(NCc2cnc3n2CCN(C2CCOC2)CC3)nc1 (stereo not given)	81.2
Cc1cccc(CO[C@@H]2CC[C@H]3[C@H]2OCCN3Cc2ccoc2)n1	67.5
CN(CC(=O)N1CCCCC1c1nc(C(C)(C)C)cs1)C1CC1 (stereo not given)	-19.9
CCN(CC)C(=O)[C@@H]1C[C@@H](NC(=O)c2ccn(C(C)(C)C)c2)CN1C	51.3
CSCc1noc(CNC(=O)C2CCN(C(=O)C3CC3)CC2)n1	23
CCC(CC)C(=O)N1CCN(Cc2cc(-c3ccncc3)nn2C)CC1	-8.12
CC(C)(C)NC(=O)c1ccccc1NC(=O)c1ccncc1	30.1
CSC(C)CCN(Cc1ccccn1)Cc1sccc1C (stereo not given)	62.9
O=C(Cn1nnn(-c2cccs2)c1=O)NCC1CCOC1 (stereo not given)	13.7
CCN(CC)CCNC(=O)CCc1c(C)nn(-c2ccccc2Br)c1C	6.55
Cc1cnn(CC2CCCN2Cc2noc(C(C)(C)C)n2)c1 (stereo not given)	-9.37
CCS(=O)(=O)N1CCOC2(CCCN(Cc3ccccn3)C2)C1 (stereo not given)	-28.1
CCS(=O)(=O)c1ncc(CN2CCCC2)n1CCc1ccccc1	13
N#CC(Sc1nnnn1C1CCOCC1)C1CCCCC1 (stereo not given)	-58.6
CN1CCOC(C)(C(=O)Nc2nc(C(C)(C)C)cs2)C1 (stereo not given)	7.5
CCOCc1cnc2n1CCN(Cc1cccs1)C2C (stereo not given)	-10.5

Structure (SMILES)	INHIBITION [%]
Cc1ncncc1C(=O)NCCN1CCC(C)CC1	-51.6
Cc1cc(NC(=O)CN2CCCC2c2c(C)nn(C)c2Cl)on1 (stereo not given)	-27.9
NC(=O)C(NC1CCN(CC2CCCCC2)CC1)c1ccc(F)cc1 (stereo not given)	-55.1
Cc1oncc1C(=O)N1CCC2(CCN(Cc3cccc(F)c3)C2=O)C1 (stereo not given)	1.48
Cn1cc(-c2nc(CN3CCCCC3Cn3cncn3)cs2)cn1 (stereo not given)	-91.6
Cn1cc(N2CCC3(CCN(C(=O)c4cccn4C)C3)C2=O)cn1 (stereo not given)	23.6
COc1ccc(-c2cc(C3CCNCC3)nc(C)n2)cc1	-29.9
Cc1cc(N2CCCC(N(C)C)C2)n2nccc2n1 (stereo not given)	55.4
O=S(=O)(NC1CCC12CCN(CC1CCOCC1)CC2)c1ccccc1 (stereo not given)	36.4
CNC(=O)[C@H]1C[C@@H]2CN(S(=O)(=O)c3ccc(OC)cc3)C[C@@H]2N1C	46.6
CCNC(=O)N1CCC(c2ccccc2)C1 (stereo not given)	-31
Cc1nc(C)c(C(=O)N2C[C@@H](C(=O)O)[C@H](C3CC3)C2)s1	76.9
COc1ccc(C)cc1CNC(=O)C1=NN(c2ccccc2)C(=O)CN1	-174
COCCN1C(=O)CO[C@H]2CN(S(=O)(=O)c3ccccc3)C[C@H]21	-6.3
COc1ccc(CC(=O)N2CCC3(CC2)CCN(CC(C)C)C3=O)cc1	35.8
CC(NC1(CNC(=O)CC2CCCC2)CCOCC1)c1ccccc1 (stereo not given)	82.1
CC(C)NC(=O)c1cc(-c2ccc(S(C)(=O)=O)cc2)nc2c1cnn2C	24.2
O=C1[C@@H]2CC[C@@H](CN(c3ncnc4ccsc34)C2)N1CC1CC1	78.9
Cc1cc(C)n(CC2CN(Cc3nc(-c4ccco4)no3)CCO2)n1 (stereo not given)	36.4
COCc1ccc(CNC(=O)C2=NN(c3ccccc3)C(=O)CN2)cc1	51.6
CCN(CC)C(=O)[C@@H]1C[C@@H](N)CN1c1nc(N2CCCC2)nc(C)c1C	33.4
CC(O)CN(C)c1cc(C(F)(F)F)nc(-c2cccnc2)n1 (stereo not given)	16.6
Cc1ccccc1N1CC(C)N(Cc2ccc(C)c(F)c2F)CC1=O (stereo not given)	-8.92
COc1ccccc1OCC(=O)N1CCC[C@]2(C[C@@H](OC)CO2)C1	54.7
NC(=O)c1nc(-c2ccc(Cl)cc2Cl)oc1N	-63.4
O=C(COc1cccc2c1CCC2=O)NCCSc1ccccc1	-66.3
O=C(c1c[nH]cn1)N1CCC(F)(F)C2(CCN(c3ccccn3)C2)C1 (stereo not given)	34.6

Structure (SMILES)	INHIBITION [%]
Cc1ccc(CN2C[C@@H]3COC[C@H](NS(C)(=O)=O)[C@@H]3C2)o1	6.38
O=c1c(NCCNCCO)c(N2CCN(Cc3ccccc3)CC2)c1=O	28.3
Cc1ccccc1C1(C(=O)NCCN2CCCC2)CCOCC1	44.8
COc1c(C2CCCN2C(=O)c2cnccn2)c(C)nn1C (stereo not given)	5.7
COC(=O)c1cccn1C1CCN(CC(=O)NC2CCCCC2)CC1	43.7
O=C(Cc1cccnc1)NCCSc1ccccc1F	-11.6
CC1COCCN1C(=O)Cc1cc(Cl)c2c(c1)OCCCO2 (stereo not given)	0.348
O=C(C1CCOC1)N1C[C@H]2CN(Cc3ccccn3)C[C@H]2C1 (stereo not given in full)	33.5
COc1ccc(-c2ccccc2CCN)c(OC)c1	-2.9
Cn1cc(N2CCC3(CCN(C(=O)[C@H]4CCCO4)C3)C2=O)cn1 (stereo not given in full)	12.7
O=C(CCn1cncn1)N1CCC2(CC1)[C@H](O)C[C@@H]2OCCO	12.7
C[C@@H]1CN(Cc2cc(C3CCCCC3)no2)CC[C@@]1(O)C1CC1	63.3
O=S(=O)(Cc1ccccc1)NCC1CCN(c2cnccn2)CC1	-45.8
Clc1ccccc1CCn1ccnc1-c1cn(C2CCNCC2)nn1	22.4
COCc1nc(C(=O)N2CCCC(n3nc(C)cc3C)C2)cs1 (stereo not given)	25.1
CC(C)CS(=O)(=O)CCNc1ncccn1	10.3
COCC1c2c(cnn2C)CCN1Cc1ccco1 (stereo not given)	35.8
COC[C@@]12CC[C@@H](N3CCOCC3)C[C@H]1CCN(c1ncccc1Cl)C2	13.5
CCc1ncnc(N2CCOCC2C2CC2)c1F (stereo not given)	57.5
CSCc1cccc(S(=O)(=O)NCCCN2CCOCC2)c1	18.5
CC(C)OC(=O)[C@@H]1CCN(C(=O)c2ccccn2)[C@@H]1c1ccc(F)cc1	-18.8
CC(C)c1cc(Br)ccc1NC(=O)NCC(O)CO (stereo not given)	25.4
CC(C)NC(=O)[C@H]1CCS(=O)(=O)[C@@H]2CN(c3ncccn3)C[C@H]12	0.164
Cn1cc(CN2CCCC3(COCCN(Cc4c[nH]nn4)C3)C2)cn1 (stereo not given)	-6.23
